Calls of active or inactive are those of the source. Where a call stands in place of a potency, no number is given. Calls come from the whole dose curve; as a rule, active = well fitted curve in the direction sought with a large enough effect in the signal ratio in the repeat runs (not every such curve was filed as active); inconclusive = weak or mixed curves, or effect the other way; inactive = no such curve, though single readings can be large or run the other way; the % refers to the signal ratio.

Potency data for 40 compounds are collected here from PubChem BioAssay (Tox21).
Potency is the fitted concentration of half-maximal effect.

This test deals with Estrogen receptor (Homo sapiens) (UniProt P03372). The experiment in a line: qHTS assay to identify small molecule antagonists of the estrogen receptor alpha (ER-alpha) signaling pathway (AID 743069). The conditions noted are these: HEK293 ER-alpha-UAS-bla, beta-lactamase ratio, antagonist mode; series mostly up to 69.4 µM. An excerpt: National Center for Advancing Translational Sciences [NCATS]
Sequence of Estrogen receptor (Homo sapiens) (P03372 whole entry, looked up): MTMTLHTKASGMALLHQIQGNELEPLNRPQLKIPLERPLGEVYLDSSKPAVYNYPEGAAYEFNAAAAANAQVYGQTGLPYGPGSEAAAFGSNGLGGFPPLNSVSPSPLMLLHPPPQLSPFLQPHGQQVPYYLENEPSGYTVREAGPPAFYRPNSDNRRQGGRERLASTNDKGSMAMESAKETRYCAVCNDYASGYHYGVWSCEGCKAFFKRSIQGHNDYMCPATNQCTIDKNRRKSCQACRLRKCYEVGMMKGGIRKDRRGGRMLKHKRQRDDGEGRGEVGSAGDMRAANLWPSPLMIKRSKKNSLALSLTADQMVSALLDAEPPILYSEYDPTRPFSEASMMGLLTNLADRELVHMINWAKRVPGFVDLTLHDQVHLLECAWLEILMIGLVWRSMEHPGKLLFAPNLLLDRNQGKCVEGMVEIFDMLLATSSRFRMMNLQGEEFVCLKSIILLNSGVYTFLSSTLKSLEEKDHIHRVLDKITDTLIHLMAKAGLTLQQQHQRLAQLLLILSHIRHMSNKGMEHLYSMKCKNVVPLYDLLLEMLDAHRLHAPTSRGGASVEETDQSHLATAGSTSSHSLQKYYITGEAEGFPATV
NIH Chemical Genomics Center [NCGC]
U.S. Environmental Protection Agency [EPA]
National Institutes of Environmental Health Sciences [NIEHS]
National Toxicology Program [NTP]
U.S. Food and Drug Administration [FDA]
Estrogen receptor (ER), a nuclear hormone receptor, plays an important role in development, metabolic homeostasis and reproduction. Two subtypes of ER, ER-alpha and ER-beta have similar expression patterns with some uniqueness in both types. Endocrine disrupting chemicals (EDCs) and their interactions with steroid hormone receptors like ER causes disruption of normal endocrine function. To identify the compounds that inhibit ER signaling, an ER-alpha-UAS-bla GripTiteTM cell line (Invitrogen, Carlsbad, CA, USA) containing a beta-lactamase reporter gene under the control of an Upstream Activator Sequence (UAS) stably integrated into HEK293 cells was used to screen the Tox21 10K compound library.
Tox21 Assay Protocol Summary:
ER-alpha-bla cells were cultured in assay medium containing 2% charcoal stripped FBS overnight in the culture flasks before the assay was performed. The cells were dispensed at 5,000 cells/5 uL of assay medium per well into black wall/clear-bottom 1536-well plates using a Multidrop Combi (ThermoFisher Scientific, Waltham, MA) dispenser. After the assay plates were incubated at a 37C and 5% CO2 for 4 hr, 23 nL of compounds dissolved in DMSO, positive controls or DMSO only was transferred to the assay plate by a Pintool station (Kalypsys, San Diego, CA), followed by addition of 1 uL of 17beta-estradiol in assay medium using a Flying Reagent Dispenser (Aurora Discovery, San Diego, CA). The plates were incubated at 37C and 5% CO2 for 18 hr. Then 1 uL of LiveBLAzerTM B/G FRET substrate was added using a Flying Reagent Dispenser, the plates were incubated at room temperature for 2 hours, and fluorescence intensity was measured by an Envision plate reader (PerkinElmer, Shelton, CT).
For orientation: qHTS replaces the single test concentration by a dilution series.
Take `CC1(C)[C@H](C=C(Cl)Cl)[C@H]1C(=O)OCc1c(F)c(F)cc(F)c1F`: the Potency result is “inactive”.
As for `[S]=[Sb](=[S])[S][Sb](=[S])=[S]`, the Potency result is “inactive”.
Take `c1ccccc1`: the Potency entry was “inactive”.
In the case of `NC1=NC(=O)N2CC12` (stereo not given), the Potency result is “inactive”.
For the compound `CCC(=O)O[C@]1(c2ccccc2)CCN(C)C[C@H]1C`, the Potency entry was “inactive”.
For `CNc1ccc(C(=O)CC(O)CCC(C)C2OC(=O)CC(O)CC(=O)CC(O)CC(O)CC(O)CC(O)CC3(O)CC(O)C(C(=O)OC)C(CC(O[C@@H]4O[C@H](C)[C@@H](O)[C@H](N)[C@@H]4O)/C=C/C=C/C=C/C=C/C=C/C=C/C=C/C2C)O3)cc1` (stereo not given in full), the Potency entry was “inactive”.
In the case of `C[C@H]1CC[C@]2(NC1)O[C@H]1C[C@H]3[C@@H]4CC[C@H]5C[C@@H](O)CC[C@]5(C)[C@H]4CC[C@]3(C)[C@H]1[C@@H]2C`, the Potency entry was “inactive”.
On to `O=C1CCO1`, for which the Potency result is “inactive”.
Take `CCCCCN(C)CCC(O)(P(=O)(O)O)P(=O)(O)O`: the Potency result was “inactive”.
`CN1[C@H]2CC[C@@H]1[C@@H](C(=O)O)[C@@H](OC(=O)c1ccccc1)C2`: the Potency entry was “inactive”.
Under `C[N+]1([O-])[C@@H]2CC(OC(=O)[C@H](CO)c3ccccc3)C[C@H]1[C@@H]1O[C@@H]12` (stereo not given in full) stands “inactive”; under `CCCCc1ccc(C(=O)O)nc1`, “inactive”.
Regarding `CN1c2ccccc2C(NCCCCCCC(=O)O)c2ccc(Cl)cc2S1(=O)=O` (stereo not given), the Potency entry is “inactive”.
For the compound `[2H]C([2H])([2H])[C@H](N)Cc1ccccc1`, the Potency entry is “inactive”.
For the compound `CCC1(c2cnc[nH]2)Cc2ccccc2C1`, the Potency entry is “inactive”.
With `C#CC(C)(O)CC` (stereo not given), the Potency result was “inactive”.
Under `COC([CH2][Hg])CNC(=O)c1ccccc1OCC(=O)O` (stereo not given) stands “inactive”; under `ClC1=C(Cl)[C@]2(Cl)[C@@H]3[C@@H](Cl)[C@H]4O[C@H]4[C@@H]3C1(Cl)C2(Cl)Cl`, “inactive”; under `C#CCN1CC(=O)N(COC(=O)C2C(C=C(C)C)C2(C)C)C1=O` (stereo not given), “inactive”.
`CC(N)Cc1ccc(O)cc1` (stereo not given): the Potency result is “inactive”.
Under `CCC1(C)CC(=O)NC(=O)C1` stands “inactive”; under `CC(=O)OO`, “inactive”; under `COc1ccc2c3c1O[C@H]1[C@@H](O)C=C[C@H]4[C@@H](C2)NCC[C@@]341`, “inactive”.
Under `S=C(S)N1CCNCC1` stands “inactive”.
As for `CCCC(C)(COC(N)=O)COC(=O)NC1CC1` (stereo not given), the Potency result was “inactive”.
Under `COc1ccc(OC)c([C@@H](O)[C@H](C)N)c1` stands “inactive”.
On to `CCCC(C)C1(CC)C(=O)NC(=O)NC1=O` (stereo not given), for which the Potency result is “inactive”.
In the case of `C=CCC1(C(C)CCC)C(=O)N=C(S)NC1=O` (stereo not given), the Potency result is “inactive”.
As to `CC(C)C[C@H]1C(=O)N2CCC[C@H]2[C@]2(O)O[C@](NC(=O)[C@@H]3C[C@@H]4c5cccc6[nH]cc(c56)C[C@H]4N(C)C3)(C(C)C)C(=O)N12`, the Potency result was “inactive”.
For the compound `O=C(NC(=O)c1c(F)cccc1F)Nc1ccc(Cl)c(Oc2ncc(C(F)(F)F)cc2Cl)c1`, the Potency entry is “inactive”.
Under `CN1CC[C@@]23CCCC[C@@H]2[C@@H]1Cc1ccc(O)cc13` stands “inactive”.
`O=C1C(I)=CC(=C(c2cc(I)c(O)c(I)c2)c2ccccc2C(=O)O)C=C1I`: the Potency is 7.56 µM [inconclusive] (active).
With `COC(=O)[C@@H]1[C@H]2CC[C@@H](C[C@H]1OC(=O)c1ccccc1)N2C`, the Potency result was “inactive”.
As for `OC(c1ccccc1)(c1ccccc1)C1CN2CCC1CC2` (stereo not given), the Potency entry was “inactive”.
As for `C[C@]12CC[C@H](OS(=O)(=O)O)CC1=CC[C@@H]1[C@@H]2CC[C@]2(C)C(=O)CC[C@@H]12`, the Potency entry is “inactive”.
For `COc1ccc(C(c2ccc(OC)cc2)C(Cl)(Cl)Cl)cc1`, the Potency was 43.4 µM [inconclusive] (active).
`O=C1OC2(c3cc(Br)c(O)cc3Oc3c2cc(Br)c(O)[c]3[Hg])c2ccccc21` (stereo not given): the Potency result is “inactive”.
For the compound `F/C(COc1ccc2c(c1)[nH]c1ccccc12)=C1/CN2CCC1CC2`, the Potency is 19 µM [inhibitor] (active).
With `O=C1CCCCC1CN1CCCCC1` (stereo not given), the Potency entry was “inactive”.
Turning to `C[C@H]1[C@H]2Cc3ccc(O)cc3[C@]1(C)CCN2CCc1ccccc1`, the Potency entry was “inactive”.
